Compound activity as filed in PubChem.
Many of the other results were omitted from the sample, so hits are more common in it than they were.
Giardia FBPA inh – qHTS Assay for Inhibitors of Fructose-1,6-bisphosphate Aldolase from Giardia Lamblia. AID 2451, 2010. 0.71% of 290,000 active. Potency, µM (doses to about 59.6 µM), without a hit: at the top dose activity, negative = inhibition, hits mostly inhibitors. purified Giardia FBPA. A8B2U2; also: potency is read from the fitted curve at half-maximal effect; % is scaled to controls: 0 for no effect and ±100 for the full control effect; nearly all actives have a fitted effect of over 55% in size
Target sequence (A8B2U2 whole entry, looked up): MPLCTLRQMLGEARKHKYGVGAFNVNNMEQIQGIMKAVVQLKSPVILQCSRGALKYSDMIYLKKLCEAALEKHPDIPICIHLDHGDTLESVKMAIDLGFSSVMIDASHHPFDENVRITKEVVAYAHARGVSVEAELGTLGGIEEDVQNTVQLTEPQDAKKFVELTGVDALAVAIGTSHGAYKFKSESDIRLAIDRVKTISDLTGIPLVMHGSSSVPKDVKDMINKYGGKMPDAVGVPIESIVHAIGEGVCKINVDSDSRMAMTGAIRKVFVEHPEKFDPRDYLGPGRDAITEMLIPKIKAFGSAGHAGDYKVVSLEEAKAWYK
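40 nM FBPA preincubated 10 min at RT with compound (up to 57.5 uM final), then substrate plus GAPDH/TPI/NAD/arsenate coupling and diaphorase/resazurin added. Fluorescence read after 20 min at RT, 525/598 nm.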
LmPK inh – qHTS Assay for Inhibitors of Leishmania Mexicana Pyruvate Kinase (LmPK) | Q27686 | purified LmPK, Kinase-Glo ATP luminescence, 1 h | Potency, µM (highest dose often 57.5 µM), for inactives: at the top dose activity change, negative = inhibition, most hits filed as inhibitors | 0.37% of 290,000 active | AID 1721, 2009; also: potency is read from the fitted curve at half-maximal effect; % is scaled to controls: 0 for no effect and ±100 for the full control effect
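qHTS format; LmPK 0.1 nM; substrates PEP 0.5 mM and ADP 0.1 mM. One-hour room-temperature incubation, then coupled luciferase luminescence; 0.5 nM enzyme wells mark activation.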
Cycloheximide cs – Cycloheximide Counterscreen for Small Molecule Inhibitors of Shiga Toxin; cell reporter, cycloheximide protein synthesis inhibition counterscreen; max response, %; 12% of 300,000 active; in the data active = max response mostly above about 13%, no sharp cut-off; inactive = mostly below about 14%; also: read at 38.3 µM for the half of the compounds with a filed dose; 0% is about no effect
TbPYK inhibitor – qHTS of Trypanosoma Brucei Inhibitors; 0.12% of 410,000 active; TbPYK enzyme, Kinase-Glo Plus ATP luminescence, 45 min; Potency, µM (top dose mostly 76.8 µM), inactives show at the top dose activity, negative = inhibition, actives largely listed as inhibitors; AID 624173, 2012; pyruvate kinase (Trypanosoma brucei), Q57TT1; also: potency is read from the fitted curve at half-maximal effect; % is scaled to controls: 0 for no effect and ±100 for the full control effect; nearly all actives have a fitted effect of over 50% in size
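Quantitative HTS: titrated library compounds versus trypanosomal pyruvate kinase in TEA buffer (pH 7.2) containing KCl, MgCl2, BSA and Tween-20. Reactions were initiated with ADP, 130 uM final. Kinase-Glo Plus luminescence was read after 45 min at RT.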
RE007 growth inh – qHTS Assay for Inhibitors of the HIV-1 protein Vpr. 0.21% of 360,000 active. Potency, µM (series often up to 92.2 µM), for inactives: at the top dose activity change, negative = less growth, actives largely listed as inhibitors. S. pombe RE007 Vpr strain, BacTiter-Glo ATP luminescence, 24 h; active = well fitted falling curve with a large enough effect; inconclusive = small, poorly fitted or top-dose-only effect; inactive = no such curve, though single readings can be large or run the other way; also: potency is read from the fitted curve at half-maximal effect; % is scaled to controls: 0 for no effect and ±100 for the full control effect; nearly all actives have a fitted effect of over 50% in size
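Fission yeast RE007 carrying one integrated HIV-1 vpr copy, seeded at OD 0.01 in PMG+AL medium with 23 nL pinned compound. Grown 24 h at 30 degrees; viability read by BacTiter-Glo luminescence after 5 min.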
Shiga toxin inh – A qHTS for Small Molecule Inhibitors of Shiga Toxin; Vero cells, Shiga toxin protein synthesis inhibition reporter; inhibition, % at 38.7 µM; 9.2% of 290,000 active; AID 2315, 2010; in the data active = inhibition mostly above about 28%, no sharp cut-off; inactive = mostly below about 43%; also: 0% is about no effect
Starred values were filed as active, the others as inactive; u = inconclusive; x = not tested or not shown; [ ] = remark or other dose. Unless noted, calls follow the shape of the dose curve; as a rule, active = well fitted curve in the direction sought with a large enough effect; inconclusive = small, poorly fitted or top-dose-only effect, or another doubt; inactive = no such curve, though single readings can be large; an effect the other way counts as inactive or inconclusive.

SMILES | Giardia FBPA inh | LmPK inh | Cycloheximide cs | TbPYK inhibitor | RE007 growth inh | Shiga toxin inh
O=C(Nc1ccc(NC(=O)C2CC2)nc1)c1ccccn1 | -23.9% | 14.1µM* | 18.0* | -26.9% | -14.3% | 61.9*
COCCNC(=O)CSc1nc2nn(-c3ccccc3)c(=O)c-2c2n1CCCCC2 | 4.5% | -6.3% | 1.5 | 0.5% | 8.8% | -9.3
CCOc1ccc(-c2cnc3n2CCCCC3)cc1 | -9.7% | -5.7% | 8.6* | 0.8% | -15.8% | 14.9
c1ccc2c(c1)CCCN2c1nc2ccccc2n2cnnc12 | -13.9% | 12.8% | 29.9* | -1.2% | 15.9% | 107.0*
CCCNC(=O)C1(C)CCCN(Cc2cccc(C#N)c2)C1 (configuration not stated) | x | x | x | 0.9% | -13.0% | x
O=C(CN1C(=O)CCC1=O)c1ccc(-c2ccccc2)cc1 | 2.5% | 4.5% | 62.8* | -5.6% | 28.0% | 82.8*
O=C1C(=NO)CCCc2ccccc21 | x | x | x | -12.9% | 6.0% | x
Cc1ccccc1NC(=S)NCCc1ccccc1 | -1.6% | 2.8% | 14.7* | -10.7% | x | 16.4
c1ccc(CSCc2nc3ccccc3[nH]2)cc1 | -7.9% | -6.7% | 62.2* | 6.0% | 2.7% | 73.9*
O=C(NCc1cccc(C(F)(F)F)c1)c1ccc2c(c1)OCCO2 | -4.1% | -3.2% | 7.4 | 1.6% | 3.5% | -7.2
O=C(CC1Nc2ccccc2NC1=O)c1ccccc1 (configuration not stated) | -11.0% | 0.5% | 31.3* | x | x | 46.2
CC(=O)N1CC=CC1(C)C(=O)NCC1CC1 (configuration not stated) | -2.4% | x | x | x | x | x
O=[N+]([O-])c1ccc(/C=N/Nc2ncc(Br)cn2)cc1 | 5.0% | -2.3% | -2.9 | 2.1% | -1.5% | -7.4
O=C(c1cnc(N2CCCCC2)c2ccccc12)N1CCN(c2ccc(F)cc2)CC1 | x | x | x | -2.0% | x | x
Cc1noc(C)c1S(=O)(=O)NC(=O)C1(C)CCN1C(=O)Cc1ccc(Cl)cc1Cl (configuration not stated) | x | x | x | -1.3% | -4.2%[18.4 µM] | x
CN(C)C(CNC(=O)C1CCN(C(=O)/C=C/c2ccccc2)CC1)c1ccccc1 (configuration not stated) | -0.8% | -8.6% | 38.3* | 1.5% | -14.7% | 59.0*
CSc1ccccc1-c1nc(-c2ccncc2)no1 | -2.5% | -8.9% | 56.6* | -10.7% | -5.2% | 81.9*
CC(=O)Nc1ccc(CN2CCCC(C(=O)c3ccc(C(F)(F)F)cc3)C2)cc1 (configuration not stated) | -2.1% | 7.2% | 1.6 | -4.3% | -2.3% | -9.1
Cc1ccc([N+](=O)[O-])cc1N/C=C1\CCCCC1=O | 17.5% | 1.3% | 57.6* | 0.9% | 4.8% | 92.9*
COc1ccccc1C(=O)Nn1cnc2ccccc2c1=O | 0.9% | -2.7% | 23.7* | 2.5% | 7.6% | 49.2*
Cc1ccc(-c2cc(C(=O)N/N=C/c3ccccc3)n[nH]2)o1 | -3.0% | -4.3% | 24.9* | 3.1% | -7.4% | 81.9*
CCCCCC(=O)c1c(C)[nH]c(C(=O)OCC)c1C | -1.8% | 0.9% | 17.1* | -9.3% | -15.6% | 103.9*
O=[N+]([O-])c1ccccc1/C=N\N1CCN(c2ccccc2)CC1 | 0.3% | 4.1% | 36.3* | -1.2% | u | 61.3*
Fc1ccc(-c2nc3c4ccccc4ccn3c2Cc2ccsc2)cc1 | x | x | x | 1.6% | -30.0% | x
COc1cccc(CNC(=O)CCC2CCCN(c3cc(C)nc(N4CCCC4)n3)C2)c1 (configuration not stated) | 1.6% | -5.1% | 0.9 | 1.7% | -5.9% | -2.6
O=C(O)CC(NC(=O)OCc1ccccc1)c1ccc(Br)cc1 (configuration not stated) | 18.8% | 0.4% | -2.7 | 5.3% | 10.5% | -6.9
COc1ccc(C(=O)N2CCC[C@@]3(CCN(c4ncccn4)C3)C2)cc1 | 3.4% | x | x | 14.3% | x | x
COc1ccc(CCNC(=S)Nc2ccccc2C)cc1 | -2.2% | 6.8% | -2.6 | -12.2% | 6.7% | -20.0
CCN(C(=O)Cc1ccccc1OC)c1nnc(-c2ccncc2)s1 | -13.5% | 1.7% | -1.5 | -2.2% | 4.1% | -18.2
CN(C)CCNC(=O)C(=O)NCC1CCCN1S(=O)(=O)c1cccs1 (configuration not stated) | x | x | x | 3.6% | 7.9% | x
